Laboratory results reported in the supplement of paper PMC11732987, “Enantioselective OTUD7B fragment discovery through chemoproteomics screening and high-throughput optimisation” (Communications Chemistry, 2025).

Experiments:
Experiment in all cases: log2 ratio of Biotin-Ahx-Ub-VS probe labelling (fragment/DMSO); higher = less target engagement (more negative = stronger competition), active = hit call of the paper (q ≤ 0.05, log2 ratio ≤ -1)
Settings in all cases: compound concentration: 200 uM; treatment time: 3 h
USP19 = molecular target: T1, USP19 (UniProt O94966)
T1 sequence (whole entry): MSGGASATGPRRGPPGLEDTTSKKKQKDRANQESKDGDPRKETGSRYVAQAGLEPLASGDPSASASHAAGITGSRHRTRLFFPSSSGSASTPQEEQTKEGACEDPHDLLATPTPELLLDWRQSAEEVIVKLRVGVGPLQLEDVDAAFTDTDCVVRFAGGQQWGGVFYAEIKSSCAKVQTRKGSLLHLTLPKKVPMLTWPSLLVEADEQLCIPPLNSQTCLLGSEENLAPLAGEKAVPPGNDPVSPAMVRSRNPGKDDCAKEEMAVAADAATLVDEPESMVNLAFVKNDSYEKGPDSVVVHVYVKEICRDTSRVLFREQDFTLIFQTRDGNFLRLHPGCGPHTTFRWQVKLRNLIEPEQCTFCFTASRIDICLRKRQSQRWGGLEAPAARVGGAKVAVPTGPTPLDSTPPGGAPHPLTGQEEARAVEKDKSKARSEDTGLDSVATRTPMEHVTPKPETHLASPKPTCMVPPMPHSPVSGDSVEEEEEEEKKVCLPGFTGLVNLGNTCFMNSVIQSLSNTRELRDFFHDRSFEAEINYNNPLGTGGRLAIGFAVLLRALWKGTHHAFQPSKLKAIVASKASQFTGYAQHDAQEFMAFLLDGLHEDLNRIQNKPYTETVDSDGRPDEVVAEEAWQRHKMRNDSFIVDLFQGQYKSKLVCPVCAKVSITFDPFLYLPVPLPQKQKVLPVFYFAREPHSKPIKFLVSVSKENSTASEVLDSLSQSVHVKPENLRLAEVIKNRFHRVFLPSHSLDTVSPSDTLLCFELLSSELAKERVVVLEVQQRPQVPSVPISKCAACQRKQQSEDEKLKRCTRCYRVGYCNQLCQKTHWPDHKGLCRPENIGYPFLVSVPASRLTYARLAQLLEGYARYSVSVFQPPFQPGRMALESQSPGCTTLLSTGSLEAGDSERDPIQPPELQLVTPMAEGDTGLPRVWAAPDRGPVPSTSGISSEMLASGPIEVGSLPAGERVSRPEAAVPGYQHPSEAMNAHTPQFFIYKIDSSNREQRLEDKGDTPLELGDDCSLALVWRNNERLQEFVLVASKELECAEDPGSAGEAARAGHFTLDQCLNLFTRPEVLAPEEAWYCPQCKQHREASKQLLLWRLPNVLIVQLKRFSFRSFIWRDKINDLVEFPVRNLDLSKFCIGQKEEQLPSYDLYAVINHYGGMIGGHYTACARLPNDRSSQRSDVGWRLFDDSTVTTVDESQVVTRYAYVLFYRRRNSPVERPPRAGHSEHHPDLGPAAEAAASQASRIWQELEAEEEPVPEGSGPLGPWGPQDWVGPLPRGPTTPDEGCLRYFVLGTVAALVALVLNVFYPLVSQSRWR
Procedure, shortened: (§1)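 Labelled DUBs from HEK293T lysate were NeutrAvidin-enriched, digested with LysC and trypsin, and run by diaPASEF LC-MS/MS. Before that, each 495 µg sample in Tris/CHAPS/IGEPAL buffer with protease inhibitors was treated in triplicate with fragment at 200 µM or vehicle for 3 h, then with Biotin-Ahx-Ub-VS at 0.5 µM final for 1 h. Values are average log2 ratios of fragment over vehicle by unpaired t-test, based on global-median-normalised Spectronaut label-free quantities from proteins with ≥2 unique peptides.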

USP22 = molecular target: T2, USP22 (UniProt Q9UPT9)
T2 sequence (whole entry): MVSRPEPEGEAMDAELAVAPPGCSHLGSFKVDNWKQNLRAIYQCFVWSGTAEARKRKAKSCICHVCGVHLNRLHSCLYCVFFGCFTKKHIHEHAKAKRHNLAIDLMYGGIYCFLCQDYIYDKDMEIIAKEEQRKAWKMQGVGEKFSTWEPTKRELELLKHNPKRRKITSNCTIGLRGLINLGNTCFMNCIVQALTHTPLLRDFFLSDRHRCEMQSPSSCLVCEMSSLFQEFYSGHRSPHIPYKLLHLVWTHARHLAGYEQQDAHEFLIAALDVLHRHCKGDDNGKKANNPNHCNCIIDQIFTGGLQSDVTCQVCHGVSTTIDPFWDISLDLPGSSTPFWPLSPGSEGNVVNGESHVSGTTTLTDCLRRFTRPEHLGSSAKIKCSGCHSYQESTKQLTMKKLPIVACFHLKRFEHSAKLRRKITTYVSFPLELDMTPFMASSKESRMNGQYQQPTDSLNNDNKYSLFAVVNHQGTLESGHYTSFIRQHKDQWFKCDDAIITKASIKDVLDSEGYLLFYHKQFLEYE
Procedure, shortened: as §1

USP24 = USP24 (UniProt Q9UPU5)
Procedure, shortened: as §1

USP25 = molecular target: T3, USP25 (UniProt Q9UHP3)
T3 sequence (whole entry): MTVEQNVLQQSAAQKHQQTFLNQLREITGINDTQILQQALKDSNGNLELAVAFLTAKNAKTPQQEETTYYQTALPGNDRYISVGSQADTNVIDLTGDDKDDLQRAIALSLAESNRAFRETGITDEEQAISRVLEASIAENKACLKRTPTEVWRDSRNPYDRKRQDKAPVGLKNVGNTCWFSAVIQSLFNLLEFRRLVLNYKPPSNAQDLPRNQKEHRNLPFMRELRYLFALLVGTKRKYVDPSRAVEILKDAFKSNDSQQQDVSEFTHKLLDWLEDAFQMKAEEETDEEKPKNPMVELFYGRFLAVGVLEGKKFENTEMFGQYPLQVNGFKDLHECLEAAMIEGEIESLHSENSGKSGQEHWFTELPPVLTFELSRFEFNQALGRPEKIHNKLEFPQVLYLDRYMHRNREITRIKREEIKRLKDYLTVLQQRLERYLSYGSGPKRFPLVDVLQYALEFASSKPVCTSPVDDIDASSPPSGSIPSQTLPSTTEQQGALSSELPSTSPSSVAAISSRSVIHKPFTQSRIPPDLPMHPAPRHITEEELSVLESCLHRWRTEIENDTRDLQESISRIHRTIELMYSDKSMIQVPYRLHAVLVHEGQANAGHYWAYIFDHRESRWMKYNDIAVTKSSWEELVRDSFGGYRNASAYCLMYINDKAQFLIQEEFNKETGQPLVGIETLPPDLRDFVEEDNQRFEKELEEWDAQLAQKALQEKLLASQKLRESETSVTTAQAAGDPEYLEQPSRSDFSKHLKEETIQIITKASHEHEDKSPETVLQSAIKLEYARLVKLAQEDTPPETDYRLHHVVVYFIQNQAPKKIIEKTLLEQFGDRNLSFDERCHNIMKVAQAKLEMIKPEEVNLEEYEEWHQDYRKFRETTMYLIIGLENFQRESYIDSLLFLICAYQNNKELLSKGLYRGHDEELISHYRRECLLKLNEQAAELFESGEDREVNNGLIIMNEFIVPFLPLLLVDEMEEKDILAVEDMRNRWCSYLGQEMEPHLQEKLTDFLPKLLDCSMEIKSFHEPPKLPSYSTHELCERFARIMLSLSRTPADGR
Procedure, shortened: as §1

USP28 = molecular target: T4, USP28 (UniProt Q96RU2)
T4 sequence (whole entry): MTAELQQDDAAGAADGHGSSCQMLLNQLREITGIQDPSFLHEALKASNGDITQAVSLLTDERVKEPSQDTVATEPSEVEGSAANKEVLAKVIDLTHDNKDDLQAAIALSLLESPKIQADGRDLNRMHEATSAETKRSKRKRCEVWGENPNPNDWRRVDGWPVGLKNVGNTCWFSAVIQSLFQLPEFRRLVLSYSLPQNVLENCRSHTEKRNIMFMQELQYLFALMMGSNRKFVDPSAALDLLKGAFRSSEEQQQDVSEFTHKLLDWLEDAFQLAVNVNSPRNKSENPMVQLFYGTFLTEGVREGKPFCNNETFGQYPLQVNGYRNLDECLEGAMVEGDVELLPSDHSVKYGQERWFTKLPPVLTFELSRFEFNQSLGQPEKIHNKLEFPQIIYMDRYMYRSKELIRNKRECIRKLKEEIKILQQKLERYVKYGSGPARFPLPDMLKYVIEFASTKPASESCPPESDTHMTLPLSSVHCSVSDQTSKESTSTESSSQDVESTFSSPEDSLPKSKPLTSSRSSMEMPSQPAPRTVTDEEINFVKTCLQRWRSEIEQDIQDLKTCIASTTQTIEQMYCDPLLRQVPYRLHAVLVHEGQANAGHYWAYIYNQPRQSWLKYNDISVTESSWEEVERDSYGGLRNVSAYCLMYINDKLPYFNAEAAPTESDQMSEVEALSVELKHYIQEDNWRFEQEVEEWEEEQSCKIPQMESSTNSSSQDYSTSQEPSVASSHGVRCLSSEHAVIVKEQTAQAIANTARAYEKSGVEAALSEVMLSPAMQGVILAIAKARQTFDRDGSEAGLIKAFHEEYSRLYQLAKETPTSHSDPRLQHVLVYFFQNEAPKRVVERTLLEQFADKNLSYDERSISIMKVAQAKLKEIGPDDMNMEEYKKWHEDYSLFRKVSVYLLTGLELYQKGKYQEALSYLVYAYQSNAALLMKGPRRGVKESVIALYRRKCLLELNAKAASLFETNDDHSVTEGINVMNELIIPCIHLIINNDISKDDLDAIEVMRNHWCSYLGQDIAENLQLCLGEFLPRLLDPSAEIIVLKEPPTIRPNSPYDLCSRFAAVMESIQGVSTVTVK
Procedure, shortened: as §1

Measured: log2 ratio of Biotin-Ahx-Ub-VS probe labelling

Chain of USP24 (Q9UPU5 whole entry): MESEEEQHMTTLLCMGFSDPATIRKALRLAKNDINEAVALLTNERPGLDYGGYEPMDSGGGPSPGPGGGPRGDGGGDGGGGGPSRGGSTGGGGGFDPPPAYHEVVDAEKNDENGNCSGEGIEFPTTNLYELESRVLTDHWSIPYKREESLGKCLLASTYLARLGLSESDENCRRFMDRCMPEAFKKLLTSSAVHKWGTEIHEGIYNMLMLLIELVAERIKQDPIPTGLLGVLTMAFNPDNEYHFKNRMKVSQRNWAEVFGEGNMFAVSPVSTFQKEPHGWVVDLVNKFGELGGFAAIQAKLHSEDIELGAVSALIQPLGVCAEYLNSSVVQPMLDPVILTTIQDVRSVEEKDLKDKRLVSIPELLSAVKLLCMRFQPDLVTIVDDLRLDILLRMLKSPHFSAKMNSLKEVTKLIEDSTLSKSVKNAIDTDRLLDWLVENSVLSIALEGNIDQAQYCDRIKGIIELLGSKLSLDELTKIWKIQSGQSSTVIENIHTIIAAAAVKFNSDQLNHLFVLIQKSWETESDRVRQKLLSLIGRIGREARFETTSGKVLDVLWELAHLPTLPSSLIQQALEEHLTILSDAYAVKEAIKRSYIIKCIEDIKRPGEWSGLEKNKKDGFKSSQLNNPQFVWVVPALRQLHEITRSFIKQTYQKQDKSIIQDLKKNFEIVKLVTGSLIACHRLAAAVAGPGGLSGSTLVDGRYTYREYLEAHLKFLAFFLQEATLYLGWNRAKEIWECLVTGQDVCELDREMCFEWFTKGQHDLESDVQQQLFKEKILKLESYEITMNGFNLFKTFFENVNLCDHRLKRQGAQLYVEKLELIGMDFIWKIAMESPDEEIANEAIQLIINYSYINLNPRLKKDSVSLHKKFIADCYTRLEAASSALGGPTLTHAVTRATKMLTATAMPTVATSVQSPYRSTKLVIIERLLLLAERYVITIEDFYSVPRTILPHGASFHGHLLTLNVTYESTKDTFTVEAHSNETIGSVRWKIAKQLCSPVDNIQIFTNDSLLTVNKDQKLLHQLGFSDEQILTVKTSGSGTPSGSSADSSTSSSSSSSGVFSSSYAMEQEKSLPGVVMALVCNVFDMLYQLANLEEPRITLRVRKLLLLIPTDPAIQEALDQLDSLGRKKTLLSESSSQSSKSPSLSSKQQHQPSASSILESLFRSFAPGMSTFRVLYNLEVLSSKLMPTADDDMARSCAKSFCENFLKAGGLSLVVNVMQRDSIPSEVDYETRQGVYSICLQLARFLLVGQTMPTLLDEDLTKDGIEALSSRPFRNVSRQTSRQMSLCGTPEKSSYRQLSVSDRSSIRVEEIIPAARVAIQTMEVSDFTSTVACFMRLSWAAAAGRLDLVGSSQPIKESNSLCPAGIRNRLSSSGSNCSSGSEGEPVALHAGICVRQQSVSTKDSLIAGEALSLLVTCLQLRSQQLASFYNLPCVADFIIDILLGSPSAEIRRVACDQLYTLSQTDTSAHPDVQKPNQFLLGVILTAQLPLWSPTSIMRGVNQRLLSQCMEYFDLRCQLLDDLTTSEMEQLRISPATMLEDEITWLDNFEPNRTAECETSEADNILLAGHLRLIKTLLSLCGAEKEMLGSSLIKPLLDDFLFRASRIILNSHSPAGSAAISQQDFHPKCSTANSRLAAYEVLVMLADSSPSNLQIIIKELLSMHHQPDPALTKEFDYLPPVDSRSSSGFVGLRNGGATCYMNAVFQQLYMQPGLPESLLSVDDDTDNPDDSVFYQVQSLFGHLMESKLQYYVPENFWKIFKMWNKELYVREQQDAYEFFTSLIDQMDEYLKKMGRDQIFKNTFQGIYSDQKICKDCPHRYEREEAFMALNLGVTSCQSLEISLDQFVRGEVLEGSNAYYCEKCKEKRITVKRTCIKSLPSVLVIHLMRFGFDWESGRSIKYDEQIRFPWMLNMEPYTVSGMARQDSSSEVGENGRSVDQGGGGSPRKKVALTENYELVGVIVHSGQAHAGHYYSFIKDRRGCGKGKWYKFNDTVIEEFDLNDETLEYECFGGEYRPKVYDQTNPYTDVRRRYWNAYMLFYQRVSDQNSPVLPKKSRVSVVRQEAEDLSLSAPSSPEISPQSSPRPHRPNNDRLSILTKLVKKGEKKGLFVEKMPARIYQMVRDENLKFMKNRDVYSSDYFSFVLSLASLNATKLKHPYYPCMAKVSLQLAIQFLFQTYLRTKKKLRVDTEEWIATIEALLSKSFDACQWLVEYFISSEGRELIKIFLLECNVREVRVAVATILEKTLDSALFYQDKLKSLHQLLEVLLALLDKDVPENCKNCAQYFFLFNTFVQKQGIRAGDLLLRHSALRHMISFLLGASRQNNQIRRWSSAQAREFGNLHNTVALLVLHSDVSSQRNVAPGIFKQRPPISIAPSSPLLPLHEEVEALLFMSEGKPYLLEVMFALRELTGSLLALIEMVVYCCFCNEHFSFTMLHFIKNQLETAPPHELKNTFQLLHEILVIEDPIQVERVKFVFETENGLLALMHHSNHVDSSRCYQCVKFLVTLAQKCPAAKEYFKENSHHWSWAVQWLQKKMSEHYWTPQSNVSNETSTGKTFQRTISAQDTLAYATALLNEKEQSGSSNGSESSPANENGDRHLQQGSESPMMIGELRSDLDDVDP

Cc1ccn2cc(CNC(=O)CCl)nc2c1.Cl
inactive: USP19 -0.148 | USP22 -0.112 | USP24 -0.106 | USP25 -0.398 | USP28 -0.272
